TRPML1 inh – human mucolipin-1 channel inhibition | Q9GZU1 | AID 624415 | activity change, negative = inhibition, % (no concentration beside the values) | 390,000 tested, 0.02% active | TRPML1-inducible cells, Ca2+ dye fluorescence, FDSS; active compounds read low; inhibition of EC80 agonist-evoked calcium signal; in the data active = activity change below about -50%; inconclusive = between about -30% and that limit;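 note: stimulus is agonist 54-4 at its EC80 concentration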
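Tet-induced TRPML1-DL cells loaded with Ca8 no-wash calcium dye were read kinetically on FDSS. Compound addition was followed by EC80 agonist 54-4 (4 uM final); inhibition was read over 110 s.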
TRPV1 ag – activates the human vanilloid receptor TRPV1; Q8NER1; activation, % at 8.33 µM; TRPV1-expressing cells, Fluo-8 calcium influx, agonist mode; 320,000 tested, 0.19% active; in the data active = activation above about 80%; inconclusive = between about 30% and that limit
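Fluo-8 calcium influx in TRPV1-expressing cells, kinetic read (ex 480/em 520 nm). Compound added and read 3 min for agonist activity, followed by capsaicin at EC20 final and 2 min further read for enhancement.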
TRPV1 potentiator – enhances activation of the human vanilloid receptor TRPV1 | TRPV1-expressing cells, Fluo-8 calcium influx, capsaicin EC20 potentiation | potentiation, % at 8.33 µM | 320,000 tested, 0.02% active; in the data active = potentiation above about 80%; inconclusive = between about 30% and that limit
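Fluo-8 calcium influx in TRPV1-expressing cells, kinetic read (ex 480/em 520 nm). Compound added and read 3 min for agonist activity, followed by capsaicin at EC20 final and 2 min further read for enhancement.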
TRPML1 agonist – activates the human TRPML1 channel; TRPML1-expressing cells, Ca2+ dye fluorescence, FDSS; activation, % (no concentration beside the values); 410,000 tested, 0.12% active; AID 624414; in the data active = activation above about 50%; inconclusive = mostly about 30% to 49%
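TRPML1-DL cells, Tet-induced overnight (~16 h, 37 degrees C), loaded 45-90 min at room temperature with Ca8 no-wash calcium dye plus quencher. FDSS fluorescence: 10 s baseline, compound pin-transfer, 110 s agonist read, then EC80 54-4 (4uM final) and 110 s antagonist read.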
TRHR enhancer-1 – allosteric enhancers of human TRH receptor; TRHR cells, fluo-8 calcium fluorescence, EC20 TRH enhancement; 360,000 tested, 0.66% active; enhancement, % at 2 µM; AID 493056; P34981; in the data active = enhancement above about 30%
Target sequence (P34981 whole entry, looked up): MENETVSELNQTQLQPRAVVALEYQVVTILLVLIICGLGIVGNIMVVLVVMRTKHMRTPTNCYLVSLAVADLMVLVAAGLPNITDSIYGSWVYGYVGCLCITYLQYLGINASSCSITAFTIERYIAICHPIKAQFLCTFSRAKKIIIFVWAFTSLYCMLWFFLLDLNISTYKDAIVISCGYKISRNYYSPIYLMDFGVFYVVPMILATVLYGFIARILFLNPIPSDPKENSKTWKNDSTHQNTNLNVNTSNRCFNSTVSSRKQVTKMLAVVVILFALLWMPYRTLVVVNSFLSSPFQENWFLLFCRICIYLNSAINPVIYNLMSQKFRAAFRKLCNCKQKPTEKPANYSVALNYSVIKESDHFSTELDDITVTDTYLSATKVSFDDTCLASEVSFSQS
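TRHR-expressing cells loaded with fluo-8 calcium dye were read kinetically (ex 480/em 530) during compound addition, then stimulated with an EC20 of TRH (10 nM final). Enhancement of the Gq-mediated intracellular calcium response was scored.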
TRHR agonist-1 – TRH receptor (human) agonism; activation, % at 2 µM; TRHR cells, calcium flux fluo-8, FDSS agonist mode; 360,000 tested, 0.18% active; P34981; in the data active = activation above about 30%
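Fluo-8-loaded TRHR cells; 10 s baseline, compound added, kinetic Ca2+ fluorescence read 1/s, agonist mode.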
TRHR enhancer-2 – human TRH receptor allosteric enhancement confirmation; shares compounds with TRHR enhancer-1; TRH receptor cell assay, enhancer confirmation qHTS; activity change, negative = inhibition, % at 46.1 µM; 970 tested, under 10 active;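 note: compound effect scored on response to added TRH at EC20 of 10 nM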
TRHR agonist-2 – human TRH receptor agonism confirmation; shares compounds with TRHR enhancer-1; TRHR-expressing cells, agonist activation read-out; Potency, µM (doses to about 46.1 µM), hits mostly activators; 970 tested, 8% active; AID 493078; note: nearly all actives have a fitted effect of over 75% in size
Hits are given with their value; – = inactive; ? = inconclusive; · = no result shown. Shown are actives, neighbours in structure and some others; about 0.99% of the full set was active somewhere. Unless noted, calls come from the whole dose curve; as a rule, active = well fitted curve in the direction sought with a large enough effect; inconclusive = small, poorly fitted or top-dose-only effect, or another doubt; inactive = no such curve, though single readings can be large; an effect the other way counts as inactive or inconclusive.

SMILES	TRPML1 inh	TRPV1 ag	TRPV1 potentiator	TRPML1 agonist	TRHR enhancer-1	TRHR agonist-1	TRHR enhancer-2	TRHR agonist-2
O=C(Nc1ccc(F)cc1F)c1ccc(-n2cccn2)nc1	–	?	–	–	–	–	·	·
NCCSc1c(-c2ccc(F)cc2)[nH]c2ccccc12	–	–	–	–	45	–	–	?
c1ccc2c(CCc3c[nH]c4ccccc34)ccnc2c1	·	·	·	–	·	·	·	·
O=C(Nc1cccnc1)c1ccc(N2CCOCC2)c([N+](=O)[O-])c1	–	?	–	–	–	–	·	·
Oc1c(/C=N/c2ccccn2)sc2ccccc12	–	–	–	–	41	–	–	?
CC(C)(C)S(=O)(=O)c1cnc(N2CCCCC2)nc1N	–	–	–	–	–	–	·	·
OCC1(CCc2ccccc2)CCN(Cc2ccccc2Cl)CC1	–	–	–	–	60	–	–	–
Cc1cc2c(s1)c1cnn(Cc3cccc4cccnc34)c(=O)c1n2C	·	·	·	·	–	–	·	·
CC(C)CC(=O)NC(=S)N1CCCCCC1	–	–	?	–	42	–	?	–
O=C1/C(=C\c2ccc(O)cc2)SC(=S)N1c1cccnc1	–	–	–	–	–	36.2	–	?
Oc1ccc(N2CCN(c3ncnc4sc(-c5ccccc5)cc34)CC2)cc1	–	–	–	–	–	–	·	·
COc1ccc(NC(=S)NC(C)C(c2ccccc2)N2CCOCC2)cc1 (stereo not given)	–	–	–	–	–	–	·	·
CN1CCCc2ccccc21	·	·	·	–	·	·	·	·
C/C(=N/Nc1ccc([N+](=O)[O-])cc1)c1c[nH]c2ccccc12	–	–	–	?	–	35	–	?
COc1ccc(OC)c(C(=O)N(C)C2CCCN(Cc3ccccc3F)C2)c1 (stereo not given)	–	–	–	–	–	–	·	·
CC(=O)N1CC(C)Oc2ccc(S(=O)(=O)NC(CC(=O)O)c3ccccc3)cc21 (stereo not given)	–	–	–	–	43.6	–	–	–
Cc1noc(C)c1CSc1nnc2sc3ccccc3n12	–	–	–	–	43	–	–	–
CC1Cc2ccccc2N1C(=O)CSc1nnc2sc3ccccc3n12 (stereo not given)	–	–	–	–	63	–	–	–
COc1ccc2[nH]cc(C(=O)CNc3nccs3)c2c1	·	·	·	–	·	·	·	·
Cc1cc(C)cc(OCC(O)CN2CCN(Cc3ccc4c(c3)OCO4)CC2)c1 (stereo not given)	–	–	–	–	44	–	–	–
CN(C)c1ccc(/C=C/c2ccnc3ccc(F)cc23)cc1	·	·	·	–	·	·	·	·
O=C(Nc1ccccc1C(=O)O)c1cc(S(=O)(=O)N2CCOCC2)c(Br)s1	–	–	–	–	45	–	–	–
CCN1C(=O)c2cccc3c(Cl)ccc(c23)C1=O	–	–	–	–	–	–	·	·
Cc1cc(N2CCCC2)nc(-c2ccccc2O)n1	–	–	?	–	–	–	·	·
O=C(Cc1ccc(OCCCc2ccccc2)cc1)NO	·	·	·	–	·	·	·	·
Cn1c(CNC(=O)c2ccccc2)nnc1SCC(=O)Nc1nccs1	–	–	–	–	–	–	·	·
C[N+]1(CC(=O)c2ccc3ccccc3c2)CCOCC1	·	·	·	–	·	·	·	·
COc1ccc(C(=O)Nc2nnc(C)s2)cc1	–	·	·	–	–	–	·	·
Cc1[nH]nc2c1C(c1c[nH]c3ccccc13)C(C#N)=C(N)O2 (stereo not given)	–	–	–	–	51	–	–	–

Compound activity as filed in PubChem.
